Six1-Eya2 blk – inhibitors of human Six1/Eya2 interaction; Q15475+O00167; AlphaScreen GST-Six1/His-Eya2 binding, biochemical; stronger effect = lower value; activity change, % (test concentration not listed); 360,000 compounds, 0.56% hits; in the data active = activity change below about -65%; inconclusive = mostly about -30% to -63%
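Homogeneous AlphaScreen proximity assay pairing GST-Six1 with His-tagged Eya2 (added as 5X mix: 250 nM and 500 nM) in 50 mM Tris pH 8.0, 300 mM NaCl, 1 mM TCEP. Glutathione donor and nickel acceptor beads; 1 h, 37 °C, dark.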
TrxR1 substrate – is turned over as a substrate by rat TrxR1; Potency, µM (top dose mostly 114 µM), without a hit: at the top dose activity change, negative = substrate turnover; purified TrxR1 substrate turnover, NADPH consumption readout; 390,000 compounds, 0.01% hits; AID 588456; O89049; note: potency is the fitted concentration of half-maximal effect; nearly all actives have a fitted effect of over 50% in size
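Rat TrxR1, dispensed at 90 nM, was prereduced with 400 uM NADPH (final) for 5 min at ~22 deg C, then incubated with compound 15 min before 400 uM selenite. A first-read NADPH fluorescence drop versus no-compound background flagged substrates.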
Eya2 phos inh – blocks the phosphatase activity of human Eya2 | O00167 | recombinant Eya2, OMFP fluorescence dephosphorylation (OMFP is methylfluorescein phosphate) | Potency, µM (titrated, usually from 76.9 µM), for inactives: top-dose activity, negative = inhibition, hits mostly inhibitors | 330,000 compounds, 0.006% hits | AID 488837; note: potency is the fitted concentration of half-maximal effect
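Eya2 (0.2 uM) preincubated 10 min at ambient with compound, then OMFP substrate added at 50 uM; 10 min reaction in 50 mM HEPES pH 7.5, 50 mM NaCl, 5 uM MgCl2, 0.05% BSA, 1 mM DTT. Fluorescence read at Ex 485/Em 525 nm.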
GALK inhibitor – blocks human galactokinase activity | P51570 | Purified GALK, Kinase-Glo residual ATP luminescence | Potency, µM (titrated, usually from 57.5 µM), without a hit: at the highest dose activity change, negative = inhibition, hits mostly inhibitors | 270,000 compounds, 0.007% hits; note: potency is the fitted concentration of half-maximal effect
Target sequence (P51570 whole entry, looked up): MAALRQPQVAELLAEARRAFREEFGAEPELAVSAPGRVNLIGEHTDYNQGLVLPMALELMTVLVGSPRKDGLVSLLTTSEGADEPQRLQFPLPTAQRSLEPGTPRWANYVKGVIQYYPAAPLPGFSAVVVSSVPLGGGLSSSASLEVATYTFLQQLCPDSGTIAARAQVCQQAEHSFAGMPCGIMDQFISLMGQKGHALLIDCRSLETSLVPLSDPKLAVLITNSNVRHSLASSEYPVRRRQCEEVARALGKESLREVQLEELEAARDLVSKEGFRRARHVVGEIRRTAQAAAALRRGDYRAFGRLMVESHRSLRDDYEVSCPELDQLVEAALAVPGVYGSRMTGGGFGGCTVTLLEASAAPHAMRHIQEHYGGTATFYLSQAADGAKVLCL
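Human GALK (5 nM) with 35 uM ATP and 100 uM galactose in 20 mM HEPES pH 8.0, 5 mM MgCl2, 60 mM NaCl, 1 mM DTT, 0.01% BSA. After 1 h at room temperature, leftover ATP was read by Kinase-Glo Plus luminescence.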
CtBP-E1A blk – inhibitors of CtBP/E1A interaction; AlphaScreen GST-E1A/His-CtBP binding, 1536-well; stronger effect = lower value; activity change, % (no concentration beside the values); 340,000 compounds, 0.49% hits; in the data active = activity change below about -65%; inconclusive = mostly about -30% to -63%
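Steps: dispense buffer (Tris pH 8.0, NaCl 300 mM, TCEP 1 mM, BSA, Tween 20); add 5X protein mix (GST-E1A, His-CtBP, 125 nM each); pin 23 nL compound; 2 h at 37 °C, dark; add 5X beads (50 ug/mL); 1 h; read.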
TrxR1 inh – blocks rat thioredoxin reductase 1; O89049; recombinant rTrxR1, NADPH fluorescence consumption, selenite substrate; Potency, µM (doses to about 114 µM), inactives show at the highest dose activity change, negative = inhibition, usual class: inhibitors; 390,000 compounds, 1% hits; AID 588453; note: potency is the fitted concentration of half-maximal effect; nearly all actives have a fitted effect of over 65% in size
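Rat TrxR1 (90 nM in the dispensed reagent) was pre-reduced with 400 uM NADPH for 5 min at room temperature, then incubated with compound for 15 min. After 400 uM selenite was added, NADPH fluorescence (Ex 340/Em 450 nm) was followed for 8 min.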
* hit, by the source's call; ? = inconclusive; . = not tested or not shown; [ ] = dose if it differs, or a comment. Most compounds without a hit are left out; they make up all but 1.5% or so of the library. Unless noted, calls come from the whole dose curve; as a rule, active = well fitted curve in the direction sought with a large enough effect; inconclusive = small, poorly fitted or top-dose-only effect, or another doubt; inactive = no such curve, though single readings can be large; an effect the other way counts as inactive or inconclusive. % is set by controls: 0 for no effect and ±100 for the full control effect.

SMILES	Six1-Eya2 blk	TrxR1 substrate	Eya2 phos inh	GALK inhibitor	CtBP-E1A blk	TrxR1 inh
FC(F)(F)c1ccc(C2Nc3cccc4cccc(c34)N2)cc1	1	-6%	18%	15%	4	28µM*
CC(=O)c1sc(N/N=C2\CC3CC2C(C)C3(C)C)nc1C (stereo not given)	-2	-6%	-3%	-2%	-1	11µM*
CCNC(=S)NNC(=O)c1ccccc1Cl	10	5%	-1%	1%	9	-1%
COc1ccc(C2=Nn3c(nnc3-c3cc(C)[nH]n3)SC2)cc1	-77*	-6%	5%	-3%	?	12%[57.1 µM]
COc1ccc(C2=Nn3c(nnc3-c3ccccc3Cl)SC2)cc1OC1CCCC1	.	-11%	-5%	.	.	7.1µM*
CCOC(=O)c1c(NC(=O)c2ccc(OCC)c(Br)c2)sc2c1CCCC2	.	6%	.	.	.	18%
CCOC(=O)c1ccc2c(c1)C1C=CCC1C(C(=O)O)N2 (stereo not given)	.	.	13%	3%	.	.
Cc1c(S(=O)(=O)c2ccccn2)c(N)n(Cc2ccccc2)c1C	0	2%[57.1 µM]	0%	3%	-4	11µM*
Fc1cccc(Cl)c1CNc1ccc(N2CCCC2)cc1	?	3%[57.1 µM]	-1%	0%	?	4µM*
Cn1cnc([N+](=O)[O-])c1Sc1nc(N)nc2c1ncn2Cc1ccccc1	0	-8%	.	.	-6	6.3µM*
COc1cc(N2CCCC2)c(OC)cc1/C=C(/C#N)c1ccc(F)cc1	-78*	-7%	-4%	-4%	?	-11%
CN(C)c1cc2c(c(N(C)C)c1)C(=O)c1ccccc1C2=O	-81*	-5%[57.1 µM]	2%	0%	-81*	7%[57.1 µM]
COc1ccc(S(=O)(=O)N2CCN(c3nc(-c4ccccc4)nc4ccccc34)CC2)cc1	.	6%	.	.	.	28%
O=C(Nc1ccc(F)c(Cl)c1)C1CCCN1S(=O)(=O)c1ccc(F)cc1 (stereo not given)	.	-10%	.	.	.	-4%
CCCc1cc(-n2ccnc2C)n2c(nc3ccccc32)c1C#N	-1	6%	.	.	4	4%
Cc1cc(Nc2cc(F)ccc2C)nc(-n2nc(C)cc2C)n1	.	3%[57.1 µM]	.	.	.	20%[57.1 µM]
COc1ccc(Br)cc1CNC(=O)c1cnc2sc(N3CCCC3)nn2c1=O	.	10%[57.1 µM]	.	.	.	9%[57.1 µM]
COc1cc2c(cc1OC)-c1cc(Nc3ccccc3)nc(=O)n1CC2	-76*	-15%[57.1 µM]	-14%	.	1	17%[57.1 µM]
O=C1c2ccccc2NC(c2ccccc2O)N1Cc1ccco1 (stereo not given)	.	93%	.	.	.	15%
CN(C)c1ccc(CNC(=O)C2CCCN(S(=O)(=O)c3ccc4c(ccn4C)c3)C2)cc1 (stereo not given)	.	-4%[57.1 µM]	.	.	.	10%[57.1 µM]
CCOCCCN(Cc1ccco1)S(=O)(=O)c1cc2c(cc1Cl)NC(=O)CO2	.	-6%[57.1 µM]	.	.	.	?
O=Cc1ccc(O)c2ncccc12	-74*	-5%[57.1 µM]	3%	3%	-67*	-3%[57.1 µM]
CCN(CC)S(=O)(=O)c1cccc(C(=O)N/N=C/c2ccc(O)c(O)c2O)c1	-91*	-21%	-4%	2%	-93*	-19%
COc1ccc(C(C)=O)cc1COC(=O)c1cc(=O)c2ccccc2o1	2	13%[0.0914 µM]	5%	15%	18	13µM*
CCc1ccc2[nH]c(=O)c(C3C(C#N)=C(N)Oc4c3ccc3cccnc43)cc2c1 (stereo not given)	?	12%	9%	0%	-86*	45µM*
SMILES	Six1-Eya2 blk	TrxR1 substrate	Eya2 phos inh	GALK inhibitor	CtBP-E1A blk	TrxR1 inh
O=C(CCC(=O)Nc1cc(C(F)(F)F)ccc1Cl)N/N=C\c1cc([N+](=O)[O-])ccc1O	-30	0%[57.1 µM]	-4%	-2%	-67*	3%[57.1 µM]
O=C(O)c1cc(O)c2c(c1)[C@H]([C@H]1c3cc(C(=O)O)cc(O)c3C(=O)c3c(O[C@@H]4O[C@H](CO)[C@@H](O)[C@H](O)[C@H]4O)cccc31)c1cccc(OC3O[C@H](CO)[C@@H](O)[C@H](O)[C@H]3O)c1C2=O (stereo not given in full)	-74*	-15%	-25%	.	?	79µM*
COc1ccccc1NC(=O)c1ncn(-c2ccccc2)n1	.	-3%	.	.	.	-7%
Nc1c(N2CCCC2)cc(Cl)c2nonc12	7	-6%	21%	2%	?	25µM*
Cc1ccc2oc(-c3cccc(NC(=O)c4ccc(N5CCC(C)CC5)c([N+](=O)[O-])c4)c3)nc2c1	.	-5%	.	.	.	19%
Cc1cc(N(C)C)ccc1/C=C/c1ccnc2ccccc12	.	1%	.	.	.	-2%
O=[N+]([O-])c1ccc(NC(c2ccccc2)c2ccc3cccnc3c2O)cc1 (stereo not given)	-18	5%[57.1 µM]	.	.	-20	5%[2.29 µM]
Cc1cn2c(=O)cc(COC(=O)c3cccc(NC(=O)c4ccccc4C)c3)nc2s1	.	5%[57.1 µM]	.	.	.	7%[57.1 µM]
O=C(NCc1ccco1)C1CC2CCC1C2 (stereo not given)	-70*	11%	-8%	0%	?	8%
CCN(CC)c1ccc2c(c1)oc(=O)c1c(Cl)cc(=O)oc12	-8	4%	-9%	-13%	6	35µM*
O=C(Nc1ccccc1C(F)(F)F)c1ncn[nH]1	-74*	9%	2%	-2%	-88*	9%
CCOC(=O)c1c(N2C(=O)C3C4C=CC(O4)C3C2=O)sc2c1CCCC2 (stereo not given)	-3	-2%	.	2%	-3	13µM*
O=C(CCC(=O)Nc1ccc(Br)cc1)N/N=C/c1cc([N+](=O)[O-])ccc1O	-3	-7%	10%	3%	-15	-16%
Cc1ccc(-c2csc3nc(SCC(=O)Nc4ccc(Cl)c(C(=O)O)c4)[nH]c(=O)c23)cc1	-70*	0%	3%	8%	.	14%
Cc1cccc(-n2c(SCC(=O)NCc3ccco3)nnc2-c2ccco2)c1	0	9%	-15%	0%	-11	-16%[57.1 µM]
COc1ccc(CNc2nc(-c3ccco3)nn2S(=O)(=O)c2ccc3ccccc3c2)cc1OC	.	-3%	.	.	.	-5%
COCCn1nnnc1C(c1cc2cc(C)ccc2[nH]c1=O)N1CCc2ccccc21 (stereo not given)	-13	12%[57.1 µM]	3%	0%	-2	-32%[57.1 µM]
Cc1ccc2nc(N(Cc3cccnc3)C(=O)C3CCCCC3)sc2c1	.	0%[57.1 µM]	.	.	.	11%[57.1 µM]
COc1ccccc1NS(=O)(=O)c1cc(NC(=O)c2cnccn2)ccc1N1CCOCC1	?	-1%[57.1 µM]	3%	6%	-73*	-6%[57.1 µM]
Cc1ccc(S/C(=N/S(=O)(=O)c2ccc(Cl)cc2)c2ccccc2)cc1	.	-2%	.	.	.	7%
CC(C)c1nc(SCC(=O)Nc2ccc(C(=O)O)cc2)c2c3c(sc2n1)CCCC3	-83*	7%[57.1 µM]	-4%	-3%	-16	-5%[57.1 µM]
CC(c1ccccn1)C(C)(O)C(C)c1ccccn1 (stereo not given)	1	6%[57.1 µM]	.	.	0	8%[57.1 µM]
